Structures are written as SMILES.

The assay has as its system Lefty1. Nature of the assay: Lefty1 protein binding to printed compounds – biochemical, small-molecule microarray, 635/667 nm fluorescence, primary screen (AID 1139). To be noted: fluorescence 635/667, higher = more signal.
`C=C(C)C1C(=C)CN([C@H](CO)c2ccccc2)C1=O` (stereo partly specified) returned a composite z-score of 0.587.

In the case of `COc1ccc(C(O)C2C=CC3C(=O)N(c4ccccc4)C(=O)C3N2Nc2ccccc2F)cc1OCc1ccccc1` (stereo unspecified), the composite z-score was -0.454.

For the compound `COCCCNC(=O)[C@@]1(Cc2ccccc2)N=C(c2ccc(OCCCO)cc2)O[C@H]1c1ccccc1`, the composite z-score was -0.559.

The compound `CC(C)C(CO)N1C(=O)[C@@H]2[C@H]3C(=O)OCC=C[C@H]3OC23C=CCN(C(C)C)C(=O)[C@@H]13` (stereo partly specified) gave a composite z-score of 0.433.

As for `[N-]=[N+]=Nc1ccccc1[C@H]1OC(c2ccc(OCCCO)cc2)=N[C@@]1(Cc1ccccc1)C(=O)O`, the composite z-score is 0.708.

With `Cc1ccc(S[C@]2(C(=O)NC(C)C)CC(=O)N(Cc3ccccc3Cl)[C@@H]2c2ccc(CO)cc2I)cc1`, the composite z-score is -0.658.

Regarding `CN(C)CCCCCCNC(=O)[C@@H]1C[C@@H]2C(=O)N[C@@H](CCCCN)C(=O)N2[C@@H]1c1cccc(OCCO)c1`, the composite z-score turned out to be 1.66.

For `CC(C)(C)OC(=O)CC[C@]12N=C(c3ccc(OCCCO)cc3)O[C@H]1c1ccccc1N(CCS(=O)(=O)c1ccccc1)C2=O`, the composite z-score turned out to be 0.5.

Consider `COCCn1c(C(=O)N2CCCC2)cc2c1C[C@H]1CN(C(=O)c3ccccc3)[C@@](Cc3ccc(F)cc3)(C(=O)OC)[C@@H]21`, for which the composite z-score was 0.108.

In turn, `CC1CC/C=C\[C@H]2OC34C=CCN(C(C)(C)C)C(=O)[C@H]3N(CCCCCCO)C(=O)[C@@H]4C2C(=O)O1` (stereo partly specified) registered a composite z-score of -0.349.

Compound `COCCOC(=O)N1C(=O)[C@@]2(c3cc(C#Cc4ccc(OC)cc4)ccc31)[C@H](C(N)=O)[C@H]1C(=O)O[C@H](c3ccccc3)[C@H](c3ccccc3)N1[C@@H]2c1ccccc1OCCO` came in with a composite z-score of 1.58.

With `O=C1OCCC/C=C\[C@H]2OC34C=CCN(c5ccc6ccccc6c5)C(=O)[C@H]3N(CCCCCCO)C(=O)[C@@H]4C12` (stereo partly specified), the composite z-score was -0.159.

With `COc1ccc([C@H]2C[C@H]3C(Br)=C[C@@H]2C(=O)[C@]32CO2)cc1`, the composite z-score turned out to be 0.0745.

As for `COCCOC(=O)N1C(=O)[C@@]2(c3cc(C#CCCO)ccc31)[C@H](c1ccc(OCCO)cc1)N1[C@H](c3ccccc3)[C@H](c3ccccc3)OC(=O)[C@H]1[C@@H]2C(=O)N1CCN(c2ncccn2)CC1`, the composite z-score stood at 1.37.

Take `Cc1ccc(C(C)CC(O)C2C=CC3C(=O)N(C)C(=O)C3N2NC(=O)OC(C)(C)C)o1` (stereo unspecified): the composite z-score came out at 0.444.

`C=CC[C@@]1(C(=O)N(C)C)N=C(c2ccc(OCCCO)cc2)O[C@@H]1c1ccccc1N=[N+]=[N-]` showed a composite z-score of 0.406.

Compound `COCCOC(=O)N1C(=O)[C@@]2(c3cc(C#CCCO)ccc31)[C@H](C(=O)Nc1nc3ccccc3s1)[C@H]1C(=O)O[C@H](c3ccccc3)[C@H](c3ccccc3)N1[C@@H]2c1ccc(OCCO)cc1` yielded a composite z-score of 1.26.

Compound `O=C(c1ccccc1)N1Cc2ccccc2[C@@H]2OC(c3ccc(OCCCO)cc3)=N[C@]2(Cc2ccccc2)C1=O` had a composite z-score of 0.838.

Consider `NCCCCCNC(=O)[C@@H]1C[C@@H]2C(=O)N[C@@H](Cc3ccccc3)C(=O)N2[C@@H]1c1cccc(OCCO)c1`, for which the composite z-score was determined as 0.325.

In the case of `COc1ccc([C@H]2OC[C@@H]3CC4(CC=CC4)C(=O)N32)cc1`, the composite z-score came out at 1.35.

`CN1C(=O)C2C=CC(C(O)Cc3ccccc3)N(Nc3ccccc3)C2C1=O` (stereo unspecified) had a composite z-score of -0.0697.

`[N-]=[N+]=NCc1ccccc1[C@@H]1OC(c2ccc(OCCCO)cc2)=N[C@]1(Cc1ccccc1N=[N+]=[N-])C(=O)N1CCOCC1` displayed a composite z-score of -0.207.

`COc1ccc(CCNC(=O)[C@@]2(Sc3ccc(C)cc3)CC(=O)N(C3CCCCC3)[C@@H]2c2ccc(CO)cc2I)cc1` came in with a composite z-score of 0.569.

Consider `[N-]=[N+]=NCc1ccccc1[C@@H]1OC(c2ccc(OCCCO)cc2)=N[C@]1(CCS(=O)(=O)c1ccccc1)C(=O)NCc1ccccc1`, for which the composite z-score came to 1.49.

`O=C1OCC=C[C@H]2OC34C=CCN(CCN5CCOCC5)C(=O)[C@H]3N(CCCO)C(=O)[C@@H]4[C@@H]12` (stereo partly specified) returned a composite z-score of 0.606.

`CCc1oc(CC[C@@H](CO)NC(=O)NCCn2cc(C3(O)CCCCC3)nn2)c(C(=O)OC)c1C(=O)OC` gave a composite z-score of 1.63.

In turn, `COC(=O)[C@@]1(Cc2ccc(F)cc2)[C@H]2c3cc(C(=O)N(C)C)n(Cc4nc5ccccc5[nH]4)c3C[C@H]2CN1C(=O)c1ccccc1` showed a composite z-score of -0.0816.

In the case of `COc1ccc(CCN2C(=O)[C@@]3(c4ccc([N+](=O)[O-])cc4)CC(=O)N(C4CCCCC4)[C@@H]3c3ccc(CO)cc32)cc1`, the composite z-score worked out at 0.563.

For `O=C(O)[C@@]1(CCS(=O)(=O)c2ccccc2)COC(c2ccc(OCCCO)cc2)=N1`, the composite z-score is -1.34.

The compound `CC(C)C[C@@H]1NC(=O)[C@H]2C[C@@H](C(=O)NCCCCCCN)[C@@H](c3ccc(O)cc3)N2C1=O` showed a composite z-score of 0.632.

Compound `CCCC[C@H]1OB(O)C[C@H]2C1=C(COc1ccccc1)C[C@H]1C(=O)N(C)C(=O)[C@H]12` had a composite z-score of 0.576.

Take `O=C1O[C@H](c2ccccc2)[C@H](c2ccccc2)N2[C@H]1[C@@H](C(=O)N1CCN(c3ncccn3)CC1)[C@]1(C(=O)Nc3ccc(C#CC4=CCCCC4)cc31)[C@H]2c1ccc(O)cc1`: the composite z-score was 0.497.

Take `C#CCN(CC=C(C)C)[C@H](CO)c1ccccc1`: the composite z-score was -0.0431.

`Cc1ccc(S[C@]2(C(=O)NCCN3CCOCC3)CC(=O)N(Cc3ccccc3Cl)[C@@H]2c2ccc(CO)cc2)cc1` had a composite z-score of -0.188.

For `O=C1NC(=O)C2C1C=CC(C(O)Cc1ccccc1)N2Nc1ccc(Cl)cc1Cl` (stereo unspecified), the composite z-score was -0.695.

`C=CCOC(=O)[C@@H]1[C@H]2C(=O)O[C@H](c3ccccc3)[C@H](c3ccccc3)N2[C@H](c2ccc(OCCOC(=O)[C@@H]3C[C@@H]4C(=O)N5CCC[C@H]5C(=O)N4[C@@H]3c3ccc(O)cc3)cc2)[C@@]12C(=O)Nc1ccc(I)cc12` displayed a composite z-score of 0.793.

Values taken from PubChem BioAssay.
